Measurements taken from PubChem BioAssay.
Values without a mark were called inactive. Active and inactive are the calls of the source.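 Rule for the calls: active = mean inhibition over 43.08%, the solvent-only control mean plus 3 SD; inactive = the rest.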

molecular target: Nuclear receptor coactivator 3 (Homo sapiens) (UniProt Q9Y6Q9); assay: NCOA3 GAL4-fusion reporter inhibition – cell-based, luminescence, quadruplicate, confirmation (AID 588792); conditions: HEK293 GAL4-SRC3 luciferase reporter, at 3.6 µM, active compounds read high;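 note: 0% = DMSO treated cells and 100% = gossypol at 36 µM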
Sequence (Q9Y6Q9 whole entry, looked up, the tested form may be a part): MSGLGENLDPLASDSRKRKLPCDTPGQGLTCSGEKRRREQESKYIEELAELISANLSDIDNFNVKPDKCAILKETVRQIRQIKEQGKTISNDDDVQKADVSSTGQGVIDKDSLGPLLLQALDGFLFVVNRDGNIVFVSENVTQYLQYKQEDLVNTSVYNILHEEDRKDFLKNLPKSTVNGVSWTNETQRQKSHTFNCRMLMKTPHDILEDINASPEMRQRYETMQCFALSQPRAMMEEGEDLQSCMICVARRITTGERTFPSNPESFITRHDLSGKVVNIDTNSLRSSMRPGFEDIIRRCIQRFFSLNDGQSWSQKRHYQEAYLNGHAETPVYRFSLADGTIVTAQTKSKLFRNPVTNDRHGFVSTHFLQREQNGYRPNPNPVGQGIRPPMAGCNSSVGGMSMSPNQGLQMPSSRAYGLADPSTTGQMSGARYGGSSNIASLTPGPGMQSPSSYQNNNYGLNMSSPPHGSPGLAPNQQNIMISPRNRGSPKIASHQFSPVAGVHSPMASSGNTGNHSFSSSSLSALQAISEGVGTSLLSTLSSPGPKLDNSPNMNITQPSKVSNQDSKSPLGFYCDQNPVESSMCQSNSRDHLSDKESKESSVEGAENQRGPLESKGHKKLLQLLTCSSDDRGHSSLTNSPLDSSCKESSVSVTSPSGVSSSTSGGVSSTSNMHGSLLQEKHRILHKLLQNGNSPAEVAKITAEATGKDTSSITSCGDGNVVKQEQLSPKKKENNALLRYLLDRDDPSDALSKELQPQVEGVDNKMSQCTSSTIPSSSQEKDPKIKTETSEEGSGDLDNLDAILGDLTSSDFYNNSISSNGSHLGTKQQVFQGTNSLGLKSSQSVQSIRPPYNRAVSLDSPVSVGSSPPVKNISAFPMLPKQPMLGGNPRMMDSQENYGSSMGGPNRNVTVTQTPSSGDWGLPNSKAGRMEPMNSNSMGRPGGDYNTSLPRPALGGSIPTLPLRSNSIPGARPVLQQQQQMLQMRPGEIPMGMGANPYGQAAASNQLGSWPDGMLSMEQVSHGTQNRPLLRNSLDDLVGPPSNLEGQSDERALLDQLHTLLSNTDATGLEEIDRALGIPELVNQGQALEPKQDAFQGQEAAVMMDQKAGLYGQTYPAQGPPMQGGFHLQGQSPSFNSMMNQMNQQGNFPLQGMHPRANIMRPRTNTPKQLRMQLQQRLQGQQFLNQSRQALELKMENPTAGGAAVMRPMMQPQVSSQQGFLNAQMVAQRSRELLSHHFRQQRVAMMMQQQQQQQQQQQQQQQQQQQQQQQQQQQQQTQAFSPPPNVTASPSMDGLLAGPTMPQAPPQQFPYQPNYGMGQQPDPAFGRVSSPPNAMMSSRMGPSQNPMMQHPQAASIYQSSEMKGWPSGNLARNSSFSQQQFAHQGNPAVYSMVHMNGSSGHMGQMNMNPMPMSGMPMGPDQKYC

Compound	inhibition
Cc1ccc(C(=O)CSc2cnc3ccccc3n2)cc1C	-16.1%
Cn1c(=O)c2c(nc(Oc3ccc4ccccc4c3)n2C)n(C)c1=O	47.5% (active)
CC(=O)N1CCN(c2ccc(Oc3ncnc4sccc34)cc2)CC1	25.7%
COc1ccc(-c2cn[nH]c2N)c(OC)c1	59.7% (active)
Cc1ccc(NC(=O)NC2CC(=O)N(c3ccc4c(c3)OCCO4)C2)cc1C (stereo unspecified)	41.9%
Cc1cc(=O)[nH]c(Nc2cccc(C(F)(F)F)c2)n1	38.8%
CC1CCN(Cc2c(C(=O)N/N=C/c3cc(Br)ccc3O)nnn2-c2nonc2N)CC1	75.4% (active)
CC(=O)c1cccc(NC(=O)Nc2cccnc2)c1	64.6% (active)
O=C(CCSc1nc2ccccc2s1)N/N=C/c1c(O)ccc2ccccc12	20.2%
N=c1c2c(-c3ccccc3)c(-c3ccccc3)n(Cc3ccco3)c2ncn1CCCn1ccnc1	34%
COc1cc(Cl)cc(/C=N\NC(=O)c2ccc3c(c2)OCO3)c1O	24.7%
O=C(N/N=C/c1sc(N2CCOCC2)nc1-c1ccccc1)c1cccc(S(=O)(=O)N2CCCC2)c1	53.4% (active)
Cc1ccc(N=c2c([N+](=O)[O-])nn(-c3ccc4c(c3)OCCO4)n2O)cc1F	36.5%
O=C(c1ccncc1)N(Cc1cc2ccccc2[nH]c1=O)C1CCCCC1	40.7%
COc1ccc(Cl)cc1Nc1nc(-c2sc(NC(=O)C(C)(C)C)nc2C)cs1	15.2%
O=C(/C=C/c1ccc(OCCCF)cc1)Nc1ccnc(-c2cccnc2)n1	17.1%
